Data published in PubChem BioAssay AID720582 (The Scripps Research Institute Molecular Screening Center, 2013).
In all, about 370,000 compounds went through this assay and about 2,300 (0.62%) were called active. Many of the other results were omitted from the sample, so actives are more common in it than they were. Values without a mark were called inactive.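 Rule for the calls: active = inhibition above a per-campaign cutoff equal to the mean of compounds falling between control-based bounds plus 3 SD (cut at about 20% in these data); inactive = the rest.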

Biological target: Disintegrin and metalloproteinase domain-containing protein 10 (Homo sapiens) (UniProt O14672)
Sequence (O14672 214-748 limits assumed): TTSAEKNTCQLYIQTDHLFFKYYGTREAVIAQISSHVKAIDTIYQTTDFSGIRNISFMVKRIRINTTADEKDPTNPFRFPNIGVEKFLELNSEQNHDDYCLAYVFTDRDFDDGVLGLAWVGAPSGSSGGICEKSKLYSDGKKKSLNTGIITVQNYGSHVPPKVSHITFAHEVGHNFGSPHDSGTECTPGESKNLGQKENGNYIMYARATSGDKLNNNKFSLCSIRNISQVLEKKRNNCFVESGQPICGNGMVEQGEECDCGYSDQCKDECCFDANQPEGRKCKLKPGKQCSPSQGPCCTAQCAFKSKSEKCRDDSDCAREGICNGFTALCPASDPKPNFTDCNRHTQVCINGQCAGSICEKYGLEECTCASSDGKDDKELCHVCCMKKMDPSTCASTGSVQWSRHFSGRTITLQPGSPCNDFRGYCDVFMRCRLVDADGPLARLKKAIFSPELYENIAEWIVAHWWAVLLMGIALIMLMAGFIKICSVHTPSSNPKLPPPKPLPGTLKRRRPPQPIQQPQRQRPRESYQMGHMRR
Test: blockers of ADAM10 peptide cleavage – biochemical, QFRET, HTS, primary screen (AID 720582);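 note: 0% = DMSO wells while the 100% control is not disclosed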
Conditions: recombinant ADAM10, EDANS/DABCYL FRET peptide cleavage, 3 h; at 7 µM; stronger effect = higher value

SMILES | inhibition
COCCCNC(=S)N1CCN(c2nc(-c3cccc(OC)c3)cs2)CC1 | 9.71%
CCC(=O)c1c(CC)c2n3c1=CC[C@H]3CC(Br)C=2 (some centres undefined) | -7.64%
O=S(=O)(c1ccccc1)N(Cc1cccc(F)c1)c1ccccc1 | 22.7% (active)
O=C(CSc1nnc(COc2ccccc2)n1Cc1ccco1)c1ccc2ccccc2c1 | 9.91%
CCS(=O)(=O)Nc1ccc(C2=NN(S(=O)(=O)c3ccc(F)cc3)C(c3ccco3)C2)cc1 (centres undefined) | 4.53%
S=c1[nH]nc(CSCc2ccc(Cl)cc2Cl)n1-c1ccccc1 | 15.5%
CCOc1ccc(/C=N/NC(=O)C(C)Sc2ccccn2)cc1OCC (centres undefined) | -1%
O=C(Nc1cc(Cl)cc(Cl)c1)OCCN1CCCC12CCC(c1ccccc1)CC2 (centres undefined) | 4.69%
Cc1sc2nc(SCC(=O)c3ccc(O)c(O)c3)n(Cc3ccco3)c(=O)c2c1C | 15.9%
Cc1cc(C(=O)NNC(=S)NC(C)c2ccccc2)cs1 (centres undefined) | 9.44%
COC[C@@H]1CCCN1c1ccc2c(c1)O[C@H](C)CCN(C1CC1)S2(=O)=O | -3.66%
Cc1ccc(S(=O)(=O)c2c(COC(=O)c3cccc(Cl)c3)c(-c3ccccc3)nn2C)cc1 | 4.59%
O=C(CSc1nnc(-c2ccccc2)n1Cc1ccco1)Nc1ccccc1-c1ccccc1 | 15%
CC(C)Oc1cc(F)ccc1-c1cc(C(=O)Nc2ccc(F)cc2)[nH]n1 | 5.58%
O=C(CSCc1ccc(Br)cc1)Nc1ccc(S(=O)(=O)N2CCCCCC2)cc1 | 24.1% (active)
Cc1c(C=O)c2ccccc2n1CCOc1ccccc1 | 10.4%
C=CCC[C@@H](Cc1ccc(F)cc1)C(=O)O[C@H](CNC(=O)[C@H](CC=C)CC(=O)N(CCO)Cc1ccccc1)c1ccccc1 | 31.3% (active)
COc1ccc(C(=O)OCCN(C)C2CN(Cc3cn(Cc4cccc(C)c4)nn3)S(=O)(=O)C2)cc1OC (centres undefined) | 2.95%
O=C(CC1SC(=Nc2ccccc2)N(Cc2ccccn2)C1=O)Nc1cccc(Cl)c1 (centres undefined) | 21.2% (active)
CCOC(=O)c1cccc(NC(=O)CN(C)S(=O)(=O)c2ccc(-c3cocn3)s2)c1 | 8.22%
CCCCN1CCN(C(=O)c2ccc3c(c2)NC(=O)C(C)(C)O3)CC1 | 2.07%
CNC(=S)N/N=C/c1ccc(OCc2ccccc2)c(Br)c1 | -17%
COc1cccc(NC(=O)CN2CCN(c3nc(-c4cccc(OC)c4)cs3)CC2)c1 | 21.4% (active)
CCCC(=O)n1nc(NCc2ccc(OC)cc2)nc1NCc1ccc(OC)cc1 | 21.3% (active)
Cc1ccc(OCC(=O)Nc2ccc(C(=O)O)cc2NC(=O)COc2ccc(C)c(C)c2)cc1C | -2.89%

SMILES | inhibition
O=C(CSc1nnc(-c2ccccn2)n1-c1ccc(Cl)cc1)Nc1ccccc1-c1ccccc1 | 1.01%
COc1cccc(CC2(CO)CCCN(Cc3ccc(OC(F)F)cc3)C2)c1 (centres undefined) | 19.9% (active)
COc1ccccc1C(=O)CSc1nnc(-c2ccccn2)n1-c1ccccc1 | -1.9%
O=C(CSc1nc2c(c(=O)[nH]1)CCCC2)N1CCCCC1 | 3.78%
CC(C)CNC(=O)OCc1cn(Cc2ccc(F)cc2)nn1 | 2.74%
Cc1ccc(C2CCN(C(=S)Nc3cccc(Cl)c3)C2)cc1 (centres undefined) | 8.61%
CCc1ccccc1NC(=O)CSc1nnc(-c2cccs2)o1 | -1.28%
COc1cc(Cl)cc(C2NC(=O)NC(C)=C2C(=O)NCc2ccccc2)c1O (centres undefined) | -4.94%
C=CCN1C(=O)[C@@H](CC(=O)NCC2CCCCC2)[C@]2(C(=O)OC)CCCCC=C12 | 5.05%
COc1ccc(Cl)cc1NC(=O)COC(=O)C(CC(C)C)N1C(=O)C2CC=CCC2C1=O (centres undefined) | 28% (active)
O=C1CC[C@@H](COc2ccc3[nH]cc(-c4ccccc4)c3c2-c2ccccc2)N1 | -16.4%
CCN1C(=O)[C@H]2[C@@H](c3ccc(C(F)(F)F)cc3)N[C@]3(CCCN(Cc4ccc(Br)cc4)C3=O)[C@H]2C1=O | 2.63%
C=CCC[C@H](Cc1ccc(F)cc1)C(=O)OC[C@H](C)NC(=O)[C@H](CC=C)CC(=O)N(CCO)Cc1ccccc1 | 7.82%
C[C@H](C(=O)N(C)c1ccccc1)[C@@H](O)c1ccc2ccccc2c1 | -0.77%
C=CCC[C@@H](Cc1ccc(F)cc1)C(=O)OC[C@@H](C)NC(=O)[C@H](CC=C)CC(=O)N(CCO)Cc1ccccc1 | 8.58%
C=CCN(C(=O)[C@@H](CCCC)[C@@H](O)c1ccc(Cl)cc1)c1ccccc1 | 11.4%
COc1ccc([C@@H]2[C@@H]3C(=O)N(C(C)(C)C)C(=O)[C@@H]3[C@]3(Cc4ccccc4)C(=O)N(c4cccc(Br)c4)C(=O)N23)cc1 | 33.4% (active)
O=C(NCc1ccccc1)c1onc(CSc2nc3ccccc3[nH]2)c1C(=O)NCc1ccccc1 | 23.5% (active)
Cc1ccc(C)c(NC(=O)c2ccc(OC(=O)c3ccco3)cc2)c1 | 0.79%
CCOc1ccc(-n2c(SCC(=O)Nc3cc(C)c(NC(=O)c4ccccc4)cc3OC)nnc2-c2cccs2)cc1 | 17.4%
CCn1c(CNc2ccc(OC)cc2)nnc1SCC(=O)c1ccc(OC)cc1 | -4.28%
COc1ccc(NS(=O)(=O)c2ccc(N3CCOCC3)c(NC(=O)c3ccccc3Br)c2)cc1 | 6.43%
CC(=O)Nc1ccc(C(=O)Nc2cccc(S(=O)(=O)NC3=NCCC3)c2)cc1 | -1.25%
O=C(CCCCCN1C(=O)C2C3C=CC(C3)C2C1=O)Nc1ccccc1 (centres undefined) | 1.21%
